PubChem BioAssay (NCATS)
Records with an inconclusive call do not appear. A call without a number means that no potency is given here. Activity calls are given as the source filed them. Calls follow the shape of the dose curve; as a rule, active = well fitted cell-killing curve with a large enough effect; inconclusive = small, poorly fitted or top-dose-only effect, or effect the other way; inactive = no such curve, though single readings can be large or run the other way.

assay: Quantitative High-Throughput drug screen in 47 multiple myeloma cell lines against the NCATS MIPE library collection: H1112_PLB cell viability assay (AID 1918967; also: nearly all actives have a fitted effect of over 30% in size); conditions: H1112 myeloma cells viability, ATP luminescence, 48 h; series mostly up to 45.8 µM
Text: PI: Beverly A. Mock Ph.D.
Laboratory of Cancer Biology and Genetics,
Center for Cancer Research, National Cancer Institute,
National Institute of Health, Bethesda, Maryland
Drug resistance and disease progression are common in multiple myeloma (MM) patients, underscoring the need for new therapeutic combinations. […] We hypothesized that effective combinations would reduce MYC expression and enhance p16 activity. […] These preclinical data identify potentially useful drug combinations for evaluation in drug-resistant MM and reveal potential mechanisms of combined drug sensitivity.
Described herein is the primary MIPE qHTS used to cherrypick compounds. Validated compounds were then further tested for potential synergistic activiy.
[1] Peat TJ, Gaikwad SM, Dubois W, Gyabaah-Kessie N, Zhang S, Gorjifard S, Phyo Z, Andres M, Hughitt VK, Simpson RM, Miller MA, Girvin AT, Taylor A, Williams D, D'Antonio N, Zhang Y, Rajagopalan A, Flietner E, Wilson K, Zhang X, Shinn P, Klumpp-Thomas C, McKnight C, Itkin Z, Chen L, Kazandijian D, Zhang J, Michalowski AM, Simmons JK, Keats J, Thomas CJ, Mock BA. Drug combinations identified by high-throughput screening promote cell cycle transition and upregulate Smad pathways in myeloma. Cancer Lett. 2023 Aug 1;568:216284. doi: 10.1016/j.canlet.2023.216284. Epub 2023 Jun 24. PMID: 37356470; PMCID: PMC10408729.
SEQUENCE No. (e.g., 1, 2, 3, etc.); […] (e.g., Cells, Incubation, Reagent, etc.); VALUE and DESCRIPTION.
1; Cells; 5 uL; white, solid bottom 1536-well Greiner assay plate.
2; Compounds; 23 nL; Kalypsis pin tool (Wako USA) equipped with a 1536-well pin head to transfer to the assay plates.
3; Incubation; 48 hours; 37C incubation.
4; Reagent;5uL; CellTiter Glo (Promega).
5; Detector; 425V; Luminescence; Viewlux PerkinElmer.
NOTES (numbers refer to Sequence numbers above)
1. The cell-based screening methods employed in this study were like those previously published. Briefly, the corresponding myeloma cell lines were screened in 1,536-well plates with 500 cells, 5-uL per well for inhibition of cell viability (assessed by measuring ATP levels with CellTiterGlo).
2. NCATS MIPE 4.0 library of approved and investigational drugs were added using the Kalypsis pin tool. Wells treated with DMSO only for 100% viability and media only wells for 0% viability were used as controls.
3. The assay plates were covered and incubated for 48 hours in a 37C, 5% CO2 incubator with controlled humidity.
4. After 48 hours, CellTilter-GloTM luminescent substrate mix (Promega) reagent was added to the assay plate and plates we incubated for 5 min at room temperature.
5. Signal was measured as median relative luminescence units on a ViewLux (PerkinElmer) multiplate reader.
[1] Heske CM, Davis MI, Baumgart JT, Wilson K, Gormally MV, Chen L, Zhang X, Ceribelli M, Duveau DY, Guha R, Ferrer M, Arnaldez FI, Ji J, Tran HL, Zhang Y, Mendoza A, Helman LJ, Thomas CJ. Matrix Screen Identifies Synergistic Combination of PARP Inhibitors and Nicotinamide Phosphoribosyltransferase (NAMPT) Inhibitors in Ewing Sarcoma. Clin Cancer Res. 2017 Dec 1;23(23):7301-7311. doi: 10.1158/1078-0432.CCR-17-1121. Epub 2017 Sep 12. PMID: 28899971; PMCID: PMC6636827.
Potency is read from the fitted curve at half-maximal effect.

Compound | Potency
CNCC(O)c1ccc(O)cc1 (stereo not given) | inactive
O=C1CC[C@@]2(O)[C@H]3Cc4ccc(O)c5c4[C@@]2(CCN3CC2CC2)[C@H]1O5 | inactive
Cn1cc(C2=C(c3cn(C4CCN(Cc5ccccn5)CC4)c4ccccc34)C(=O)NC2=O)c2ccccc21 | 10.5 µM (active)
C[C@@H]1[C@@H](C(=O)C[C@H]2O[C@@H]3O[C@]4(C)CC[C@@H]5[C@H](C)CC[C@@H]([C@H]2C)[C@@]35OO4)O[C@@H]2O[C@]3(C)CC[C@H]4[C@H](C)CC[C@@H]1[C@@]24OO3 | 0.469 µM (active)
O=C(O)C(=O)c1cn(Cc2ccccc2)c2ccc(-c3ccc(OC(F)(F)F)cc3)cc12 | 14.8 µM (active)
CC1=C2C[C@@H]3[C@@H](CC=C4C[C@@H](O)CC[C@@]43C)[C@@H]2CC[C@]12O[C@H]1C[C@H](C)CN[C@H]1[C@H]2C | inactive
CNC(=O)c1ccc(N2C(=S)N(c3ccc(C#N)c(C(F)(F)F)c3)C(=O)C23CCC3)cc1F | 3.72 µM (active)
CN(C)[C@@H]1C(=O)C(C(N)=O)=C(O)[C@@]2(O)C(=O)C3=C(O)c4c(O)cccc4[C@@](C)(O)[C@H]3C[C@@H]12 | inactive
COc1ccc2c(c1OC)CN1CCc3cc4c(cc3C1C2)OCO4 (stereo not given) | inactive
NCC1(CC(=O)O)CCCCC1 | inactive
C[C@@H]1[C@@H](CC(C[C@H]2O[C@@H]3O[C@]4(C)CC[C@@H]5[C@H](C)CC[C@@H]([C@H]2C)[C@@]35OO4)C[S+](=O)([O-])c2ccc(COC(=O)N(C)C)cc2)O[C@@H]2O[C@]3(C)CC[C@H]4[C@H](C)CC[C@@H]1[C@@]24OO3 (stereo not given in full) | 0.209 µM (active)
C=C(C)[C@H]1Cc2c(ccc3c2O[C@@H]2COc4cc(OC)c(OC)cc4[C@@H]2C3=O)O1 | 0.132 µM (active)
CN1CCN(C(=O)O[C@H]2c3nccnc3C(=O)N2c2ccc(Cl)cn2)CC1 | inactive
COC[C@H]1OC(=O)c2coc3c2[C@@]1(C)C1=C(C3=O)C2CCC(=O)[C@@]2(C)C[C@H]1OC(C)=O (stereo not given in full) | 2.64 µM (active)
CN(C)CCN(C)CCc1ccc(Cl)c(Cl)c1 | inactive
CNC(=O)N1N=C(c2ccc(N)cc2)c2cc3c(cc2CC1C)OCO3 (stereo not given) | inactive
N[C@@H](Cc1ccc(N(CCCl)CCCl)cc1)C(=O)O | 6.62 µM (active)
Fc1ccc(C(OCCN2CCN(CCCc3ccccc3)CC2)c2ccc(F)cc2)cc1 | 13.2 µM (active)
C#CCN(C)[C@H](C)Cc1ccccc1 | inactive
CCCC(C)(COC(N)=O)COC(=O)NC(C)C (stereo not given) | inactive
COC[C@@H](NC(C)=O)C(=O)NCc1ccccc1 | inactive
CC(C)CC(N(C)C)C1(c2ccc(Cl)cc2)CCC1 (stereo not given) | 5.26 µM (active)
CC(O)(CS(=O)(=O)c1ccc(F)cc1)C(=O)Nc1ccc(C#N)c(C(F)(F)F)c1 (stereo not given) | 0.235 µM (active)
Cc1cccc(C)c1NC(=O)CN1CCCC1=O | inactive
C[C@@H]1O[C@@H](O[C@H]2C[C@@H](O)[C@]3(CO)[C@H]4[C@H](O)C[C@]5(C)[C@@H](C6=CC(=O)OC6)CC[C@]5(O)[C@@H]4CC[C@]3(O)C2)[C@H](O)[C@H](O)[C@H]1O | 0.0833 µM (active)
Cc1sc2c(c1C)C(c1ccc(Cl)cc1)=N[C@@H](CC(=O)OC(C)(C)C)c1nnc(C)n1-2 | 6.62 µM (active)
Cc1cc(SCc2sc(-c3ccc(C(F)(F)F)c(F)c3)nc2C)ccc1OCC(=O)O | 20.9 µM (active)
COc1ccc(C(=O)c2c(C)n(CCN3CCOCC3)c3ccccc23)cc1 | inactive
COC1(CS(=O)c2ccccc2)CCN(CCc2c[nH]c3ccc(F)cc23)CC1 (stereo not given) | inactive
CN(C)CCc1ccc(O)cc1 | inactive
